# High-throughput results as filed in PubChem BioAssay.
# In the library only some 6.4% were active in any assay of this set; here they are far more common.
# KinaseGlo FLuc: Kinase-Glo luciferase inhibition (counter-screen) | Kinase-Glo luciferase, ATP luminescence, 8 min | Potency, µM (titrated, usually from 38.3 µM), inactives show at the highest dose activity change, negative = inhibition, actives largely listed as inhibitors | 200,000 compounds, 0.28% hits; further: nearly all actives have a fitted effect of over 60% in size
#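 Kinase-Glo luciferase light output from ATP and luciferin was measured with 10 uM ATP, within the enzyme's linear range. Buffer: 50 mM imidazole pH 7.2, 50 mM KCl, 7 mM MgCl2, 0.01% Tween 20, 0.05% BSA; luminescence read after 8 min at ambient temperature.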
# Gal4-VP16 FLuc: counter-screen for ROR gamma inhibitors: Gal4-VP16 reporter. Drosophila S2 Gal4-VP16 UAS-luciferase, luminescence, 20 h. Potency, µM (titrated, usually from 53.6 µM), without a hit: top-dose activity, negative = inhibition, hits mostly inhibitors. 310,000 compounds, 3.5% hits. AID 2546;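 further: Gal4-VP16 expression switched on by copper sulfate through the metallothionein promoter; nearly all actives have a fitted effect of over 50% in size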
# RORg inh: blocks mouse ROR gamma transcriptional activity; P51450; Drosophila S2 Gal4-RORgamma UAS-luciferase reporter, 20 h; Potency, µM (doses to about 53.6 µM), for the others: top-dose activity change, negative = inhibition, most hits filed as inhibitors; 310,000 compounds, 5.4% hits; further: nearly all actives have a fitted effect of over 60% in size
# Target sequence (P51450 whole entry, looked up, the tested form may be a part): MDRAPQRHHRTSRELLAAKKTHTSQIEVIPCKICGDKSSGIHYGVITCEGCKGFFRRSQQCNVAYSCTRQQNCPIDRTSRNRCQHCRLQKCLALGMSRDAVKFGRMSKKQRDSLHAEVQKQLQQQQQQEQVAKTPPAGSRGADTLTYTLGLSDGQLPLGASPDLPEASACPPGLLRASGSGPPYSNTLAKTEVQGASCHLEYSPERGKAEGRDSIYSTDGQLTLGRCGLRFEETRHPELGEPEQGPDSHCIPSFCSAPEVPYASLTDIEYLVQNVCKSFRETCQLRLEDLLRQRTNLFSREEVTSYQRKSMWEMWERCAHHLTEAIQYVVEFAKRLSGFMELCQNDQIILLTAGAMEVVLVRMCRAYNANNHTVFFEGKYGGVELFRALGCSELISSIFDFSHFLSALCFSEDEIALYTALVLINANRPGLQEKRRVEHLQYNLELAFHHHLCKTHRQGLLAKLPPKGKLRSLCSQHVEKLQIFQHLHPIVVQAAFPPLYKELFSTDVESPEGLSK
#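 Read-out: Photinus luciferase luminescence; inhibitors lower reporter signal. Insect Schneider cells with Gal4-ROR gamma fusion under metallothionein promoter, UAS reporter; 700 uM final copper sulfate induction, 20 hr, ambient temperature.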
# The depositor's hits bear a star; ? = inconclusive; nt = not tested or not shown; [ ] = another dose, or the depositor's remark. The call rests on the fitted dose curve; in most records, active means well fitted curve in the direction sought with a large enough effect; inconclusive means small, poorly fitted or top-dose-only effect, or another doubt; inactive means no such curve, though single readings can be large; an effect the other way counts as inactive or inconclusive. On the % scale 0 is the no-effect control and ±100 the full control effect; potency means the concentration at half of the fitted maximal effect.
SMILES,KinaseGlo FLuc,Gal4-VP16 FLuc,RORg inh
CN1C(=O)N(C)C2=NNC=NC2(O)C1=O (centres undefined),-4%,?,?
CCOC(=O)N1CCN(C(=O)CCn2c(=S)[nH]c3cc(OCC)c(OCC)cc3c2=O)CC1,0%,2%,-4%
COc1ccc(C(=O)N/N=C/C(Br)=C/c2ccccc2)cc1,-2%,16µM*,3.5µM*
CCCCOc1cccc(C(=O)NNC(=S)NC2CCCCC2)c1,0%,4%,?
O=C(NCc1ccc(Cl)cc1)C(=O)Nc1nccs1,-2%,-13%,-13%
Cc1cc(O)c(/C=N/Nc2ccc(Cl)cc2)c(=O)o1,-5%,-15%,?
COc1ccc2nc(NC(=S)NC(=O)c3ccco3)sc2c1,-3%,?,1.1µM*
c1ccc(-c2nc(-c3cccs3)[nH]c2-c2ccccc2)cc1,-3%,-8%,10µM*
O=C(N/N=C/c1ccccc1O)C(=O)N1CCCCCC1,nt,13µM*,13µM*
COc1ccc(-c2cc(C(=O)N/N=C/c3cccnc3)c3ccccc3n2)cc1,nt,-11%,-36%
Nc1cccc2nc3ccccc3cc12,1%,?,14µM*
NC(N)=Nc1nc(CSCC/C(N)=N\S(N)(=O)=O)cs1,-2%,8%,8%
O=C(N/N=C/c1ccccc1Cl)C1CC1,nt,-17%,-15%
Cc1ccccc1OCc1nc2ccccc2c(=O)n1/N=C/c1cccc([N+](=O)[O-])c1,2%,-19%,-9%
O=C(O)c1ccc2c(c1)C(=O)N([C@]1(C(=O)O)C[C@H]1c1ccccc1)C2=O,nt,-12%,-3%
C[C@@H](NC(=O)c1nc[nH]c1C(=O)N[C@@H](CCCCNC(=O)OC(C)(C)C)C(=O)OC(C)(C)C)c1ccccc1,nt,-11%,15%
CC(C)CN1CC[C@@]2(CCCN(C(=O)c3cc(C(F)(F)F)cc(C(F)(F)F)c3)C2)C1,-2%,-12%,5%
S=C(NCCc1ccccc1)NC1CCCCCC1,1%,9%[0.365 µM],2.8µM*
COc1cc(C(=O)NC(=S)N(CCc2ccccc2)CCc2ccccc2)cc(OC)c1OC,-1%,0.79µM*,0.4µM*
Cc1ccc(NC(=O)c2ccc(S(=O)(=O)N3CCOCC3)cc2)c(C)c1,nt,-12%,-11%
COc1ccc(-n2c(=S)[nH]c3cc(C(=O)NCCCN4CCOCC4)ccc3c2=O)cc1OC,nt,4%,-15%
COc1ccc(NC(=S)N2CCN(Cc3ccc(C)cc3)CC2)cc1,1%,-4%,?
Cc1cccc(NC(=O)C2CCCN(C(=O)NC3CCCCC3)C2)c1C (centres undefined),-5%,0%,13%
Fc1ccccc1NC(=S)NNc1ncc(C(F)(F)F)cc1Cl,-3%,16µM*,?
C=CCOc1ccc(C2/C(=C(/O)c3ccc(OC)cc3)C(=O)C(=O)N2CCN2CCNCC2)cc1 (centres undefined),nt,5%,5%
SMILES,KinaseGlo FLuc,Gal4-VP16 FLuc,RORg inh
CN(C)C(CNC(=S)Nc1cccc(Cl)c1)c1ccccc1 (centres undefined),0%,13µM*,4µM*
COc1ccc(-c2cc3nc[nH]c(=O)c3s2)cc1,-9%,-15%,-32%
COc1ccc(OC)c(/C=N/NC(=O)c2ccc(N(C)S(=O)(=O)c3ccccc3)cc2)c1,1%,-5%,-15%
Cc1ccccc1C(=O)O/N=C/c1c(N2CCOCC2)n(C)c2ccccc12,-2%,2.8µM*,1µM*
CCc1ccccc1NC(=S)NC1CC2CCC(C1)N2Cc1ccc(F)cc1 (centres undefined),4%,?,7.1µM*
O=C(/C=C/c1ccccc1)Nc1nnc(-c2ccco2)o1,-2%,5µM*,2.2µM*
CCOC(=O)Cc1csc(NC(=O)c2cc3c(s2)CCCC3)n1,7%,-24%,-42%
Cc1ccc2c(c1)c1nnc(SCC(=O)Nc3ccc(N(C)C)cc3)nc1n2CC(=O)O,nt,-5%,-17%
CCCc1cc(=O)[nH]c(SCC(=O)Nc2sc3c(c2C#N)CCC(C)C3)n1 (centres undefined),-1%,3%,14%
Cc1c(C(=O)O/N=C(\N)c2ccccn2)cccc1[N+](=O)[O-],nt,-21%,-38%
Cc1cccc(NC(=O)Nc2cccc(C)n2)n1,-5%,27%,?
Cc1cc(C(=O)COC(=O)c2nccnc2N)c(C)n1C,-9%,?,10µM*
COc1cccc(CN2CCC(C(=O)N3CCC(C)CC3)CC2)c1,6%,6%,-16%
CC(C)COC(=O)c1ccc(N)cc1,nt,16%,3%[10 µM]
Cc1ccccc1C(=O)NC(=S)Nc1ccc(S(=O)(=O)N2CCN(C)CC2)cc1,-4%,?,-4%
Cc1cn(-c2cc(C(=O)Nc3ccc(C)c(NC(=O)C(=O)c4c[nH]c5ccccc45)c3)cc(C(F)(F)F)c2)cn1,nt,-11%,29%
